p53 reactivation: mutant p53 re-activation in reporter cells; hit rate 0.063% among 320,000; H1299 p53-A138V BP100-luciferase reporter, luminescence, 24 h; Potency, µM (series often up to 92.2 µM), without a hit: top-dose activity change, positive = activation, usual class: activators; AID 504706; note: potency is the fitted concentration of half-maximal effect; % of control where 0% means no effect; nearly all actives have a fitted effect of over 45% in size
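p53-null H1299 cells stably carrying temperature-sensitive p53-A138V and a BP100-luciferase reporter were pinned with compounds (4-point, 1:5 series) and held 24 hrs at 37 deg C. Luminescence was read 10 min after detection reagent.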
B2AR arrestin: agonists driving beta-arrestin recruitment to human beta2-adrenergic receptor; P07550; beta-arrestin recruitment to beta2AR, cell-based reporter; Potency, µM (top dose mostly 46.1 µM), for the others: at the highest dose activation, most hits filed as activators; hit rate 0.02% among 330,000; AID 492947;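 note: potency is the fitted concentration of half-maximal effect; 0% = DMSO controls and full agonism = EC100 isoproterenol or metaproterenol; nearly all actives have a fitted effect of over 65% in size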
Target sequence (P07550 whole entry, looked up): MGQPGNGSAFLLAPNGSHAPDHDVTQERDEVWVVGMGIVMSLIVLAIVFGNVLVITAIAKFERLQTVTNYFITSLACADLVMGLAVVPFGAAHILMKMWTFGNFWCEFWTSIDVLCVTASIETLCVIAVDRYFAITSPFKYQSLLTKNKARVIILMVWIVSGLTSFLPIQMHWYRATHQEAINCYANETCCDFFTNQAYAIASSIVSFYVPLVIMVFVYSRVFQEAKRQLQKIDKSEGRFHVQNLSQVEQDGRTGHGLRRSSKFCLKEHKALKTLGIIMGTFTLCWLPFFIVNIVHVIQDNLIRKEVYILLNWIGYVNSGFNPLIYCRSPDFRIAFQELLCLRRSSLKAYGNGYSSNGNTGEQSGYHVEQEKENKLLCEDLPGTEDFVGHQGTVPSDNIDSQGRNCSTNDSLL
ClpP mod: qHTS Assay for Activators of ClpP; purified B. subtilis ClpP, FRET peptide cleavage, 20 min; Potency, µM (highest dose often 57.5 µM), inactives show at the top dose activity change, negative = active; hit rate 1.9% among 340,000; ATP-dependent Clp protease proteolytic subunit (Bacillus subtilis (strain 168)), P80244; AID 651965, 2013; active = well fitted falling curve with a large enough effect; inconclusive = small, poorly fitted or top-dose-only effect; inactive = no such curve, though single readings can be large or run the other way; note: potency is the fitted concentration of half-maximal effect; the source files actives as falling curves though it sought activators and does not explain the sign; nearly all actives have a fitted effect of over 65% in size
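FRET quenching reversal measured ClpP activation: 10 microg/mL B. subtilis ClpP at pH 8 with the FRET-FV decapeptide, read at 430 nm after 320 nm excitation. The 20-min minus 0-min signal was scaled between DMSO/no-enzyme wells and ADEP (5.8 microM final).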
Mito fusion act: inhibitors of mitochondrial division or activators of mitochondrial fusion. S. cerevisiae fusion-defective mutant growth rescue, CellTiterGlo 48 h. Potency, µM (highest dose often 46.1 µM), for the others: at the top dose growth rescue (activation), usual class: activators. hit rate 0.23% among 320,000; note: potency is the fitted concentration of half-maximal effect; % of control where 0% means no effect; nearly all actives have a fitted effect of over 45% in size
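Luminescent cell viability in 1536-well qHTS format served as the measure of rescued growth in ts fusion-mutant S. cerevisiae cultured on non-fermentable YPEG for 48 hours at 37C.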
Giardia killer: Giardia lamblia killing; hit rate 0.15% among 340,000; Giardia lamblia trophozoite viability; activity change, % at 7.66 µM, hits read low; in the data active = activity change below about -80%; inconclusive = between about -30% and that limit;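 note: parasites exposed to compound for two days anaerobically before the ATP read; % is set by controls: 0 for no effect and ±100 for the full control effect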
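Giardia trophozoites, 100 cells per well, were exposed to compounds for 48 hrs at 37 deg C under anaerobic conditions; viability was then read as ATP content by bioluminescence after 15-30 min at room temperature.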
uPA generation: inhibitors of cell surface uPA generation. Potency, µM (series often up to 38.3 µM), without a hit: at the highest dose activity change, negative = inhibition, usual class: inhibitors. AID 540303. hit rate 0.31% among 330,000. cell surface uPA generation assay, qHTS; active = well fitted inhibition curve with a large enough effect; inconclusive = small, poorly fitted or top-dose-only effect; inactive = no such curve, though single readings can be large or run the other way; tested in mouse RAW 264.7 cells; note: potency is the fitted concentration of half-maximal effect; % is set by controls: 0 for no effect and ±100 for the full control effect; nearly all actives have a fitted effect of over 55% in size
* marks the source's active call; other numbers are inactive results; ? = inconclusive; · = not tested or not shown; ! = repeats disagree. An excerpt weighted towards active compounds, which were near 2.1% of everything screened. Unless noted, calls come from the whole dose curve; as a rule, active = well fitted curve in the direction sought with a large enough effect; inconclusive = small, poorly fitted or top-dose-only effect, or another doubt; inactive = no such curve, though single readings can be large; an effect the other way counts as inactive or inconclusive.

SMILES | p53 reactivation | B2AR arrestin | ClpP mod | Mito fusion act | Giardia killer | uPA generation
COC(=O)[C@H](C)NC(=O)Nc1ccccc1C(F)(F)F | -2% | 0% | 1% | -1% | 24 | ·
Cc1ccc(NC(=O)c2cc(S(=O)(=O)N3CCC4(CC3)OCCO4)ccc2F)cc1Cl | · | · | -1% | · | · | ·
C[C@]12C=CC(=O)C=C1CC[C@@H]1C2=CC[C@]2(C)[C@@H](C(=O)CN3CCN(c4cc(N5CCCC5)nc(N5CCCC5)n4)CC3)CC[C@@H]12 | · | · | -4% | 15µM* | -24 | ?
Cc1cc(C)c2oc(-c3cccc(NC(=O)COc4ccc(Cl)cc4C)c3C)nc2c1 | · | · | -11% | · | · | ·
Cc1cc2c(nn1)CCC/C2=N\O | 13% | 0% | 18µM* | -1% | -1 | 6%
Cc1cc(OCCCSc2nc(-c3ccc(C(C)(C)C)cc3)nc3cc(=O)[nH]n23)ccc1Cl | · | · | -6% | · | · | ·
CCc1ccc(CN(Cc2ccco2)c2cnc(S(C)(=O)=O)nc2C(=O)Nc2c(C)cccc2C)cc1 | · | · | -14% | · | · | ·
Nc1c(S(=O)(=O)c2cc(Cl)ccc2Cl)c2nc3ccccc3nc2n1CCN1CCOCC1 | -4% | 0% | ? | ? | 14 | ·
COc1ccc(C2(OC)Oc3cc(OC)ccc3C(=O)C2(O)OC)cc1 (configuration not stated) | · | · | 32µM* | · | 1 | -4%
COc1cccc(C=Nc2ccccc2C(=O)Nc2ccccc2)c1O | ? | -2% | 22µM* | -2% | -2 | -4%
O=C(Nc1ncc([N+](=O)[O-])s1)c1ccc2c(c1)OCO2 | -16% | -1% | 0% | 27% | -95* | -17%
CCOC(=O)C(CC)Sc1ncnc2c1c(-c1ccccc1)cn2-c1ccc(OC)cc1 (configuration not stated) | · | · | 22µM* | · | · | ·
C=CCn1cc(/C=N/Nc2nc3ccccc3[nH]2)c2ccccc21 | 32µM* | 3% | -1% | 21% | 22 | -3%
C=CCNC(=O)c1c2c(nc3ccccc13)-c1ccccc1CC2 | -11% | 0% | 32µM* | 4% | 5 | -3%
COc1cc(Cn2c(N)c(C#N)c3nc4ccccc4nc32)cc(OC)c1 | -10% | 0% | 32µM* | -1% | -7 | 3%
Oc1ccc(Cl)c(CN2CCN(c3ncc(Cc4ccccc4)cn3)CC2)c1 | · | · | -8% | · | · | ·
Cc1ccc(S(=O)(=O)Nc2cc(Cl)c3oc4c(c3c2)CCCC4)cc1 | · | · | -1% | · | · | ·
CC(=O)Nc1c(C(=O)Nc2ccccc2F)oc2ccccc12 | · | · | 33% | · | · | ·
COC(=O)COc1cc(C)cc2oc(=O)c(CC(=O)OC)c(C)c12 | 17% | 0% | 14µM* | 11% | 27 | 12%
Cc1ccccc1NC(=O)C1CC(=O)N(c2ccc3c4c(cccc24)CC3)C1 (configuration not stated) | -7% | 0% | -2% | -5% | 4 | 9%
CCCC(C)(C)C(=O)N1CCC1(C)C(=O)Nc1cccc2ccccc12 (configuration not stated) | · | · | 2% | · | · | ·
CCOc1ccc(NC(=O)CN(C)C(=O)c2cc(-c3ccc(OC)cc3)nc3ccccc23)cc1OCC | -11% | 0% | 32µM* | ? | 11 | -27%
CC1=C(C#N)C(c2cccnc2)C2=C(CC(c3ccc(Cl)cc3)CC2=O)N1 (configuration not stated) | -4% | 0% | 28µM* | 1% | 5 | 2%
Cc1ccc(-c2oc3ncnc(N)c3c2-c2ccc(C)cc2)cc1 | 15% | 0% | 28µM* | 3% | 26 | ·
COc1cc2c(cc1OC)C(COc1ccccc1OC)N(C(=O)COc1ccc(Cl)cc1)CC2 (configuration not stated) | · | · | -3% | · | · | ·
CC(C)CC(=O)Nc1c(C(=O)N2CCN(c3ccccc3F)CC2)oc2ccccc12 | · | · | -3% | · | · | ·
CCOc1ccc(N2C(=O)C3C(C2=O)C3(c2ccccc2)c2ccccc2)cc1 (configuration not stated) | -6% | 0% | -3% | 9% | -3 | -5%
Cc1ccc2c(CN3CCN(c4ccccc4)CC3)cc(=O)oc2c1 | · | · | -2% | · | · | ·
Cc1ccc(SCC(c2ccccc2)N2CCN(C)CCC2=O)cc1 (configuration not stated) | · | · | · | · | 3 | ·
